Our source for the growth values is PubChem BioAssay (NCI).

About 83,000 compounds went through this panel and 20% of them were active in at least one assay; those are over-represented in the sample as a whole.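 Results are percent growth after 48 hours of single-concentration exposure. 100 means growth as in untreated cells, lower positive values show inhibition; negative values down to -100 show cell death.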 Unmarked numbers belong to inactive results. Active and inactive are the calls of the source. How the source made its calls: active means growth percent below 10; inactive means the rest.

This experiment deals with HL-60(TB) leukemia. The experiment can be described thus: NCI-60 one-dose screen, 48 h (100 = growth as untreated, 0 = no growth, -100 = all killed). The following applies: 10 µM unless noted.
As for `O=P(O)(O)OCC1OC(n2cnc3c(NCc4ccco4)ncnc32)C(O)C1O` (centres undefined), the growth is -6.93% (active). As for `CC(O)CCC(C)[N+](=O)[O-]` (centres undefined), the figure is 96.9%. The result for `COC(=O)c1nc(-c2ccccc2)oc1S(=O)(=O)N1CCC(C(N)=O)CC1` reads -33.2% (active); that for `CC[C@@H]1C(=O)N(C)c2cnc(Nc3ccc(C(=O)NC4CCN(C)CC4)cc3OC)nc2N1C1CCCC1`, -42.1% (active). As for `CNCCNc1nc2ccccc2c2c(=O)c3cccc(OC)c3sc12`, the figure is 26.5%; as for `COc1ccc(S(=O)(=O)N(Cc2ccc3c(n2)C=CC(C)(C)O3)C2CCC2)cc1OC`, -13.5% (active).

For the compound `CC(=O)NCCSC(=O)C(=O)SCCNC(C)=O`, the growth was 83.6%.

Take `COc1cc(C(=O)Nc2cc(O)c(C/C=C(\C)CCC=C(C)C)c(O)c2)cc2c1O[C@]1(C)CC[C@@H](O)C(C)(C)[C@H]1C2`: the growth was -3.87% (active). As for `COc1ccccc1OCC(O)CO` (centres undefined), the figure is 74.1%; as for `CCN=C1C=CC(=C(c2ccc(N(C)C)cc2)c2ccc(N(C)C)cc2)c2ccccc21`, -9.26% (active). As to `N#CC1=C(NC=O)Oc2c(ccc3ccccc23)C1c1ccccc1` (centres undefined), the growth was 18.1%. With `CCCc1nn(C)c2c(=O)[nH]c(-c3cc(S(=O)(=O)N4CCN(C)CC4)ccc3OCC)nc12`, the growth is 114%. The result for `C[C@]12CC[C@@H]3c4ccc(O)cc4CC[C@H]3[C@@H]1C[C@H](O)C2` reads 52%. The result for `COC(=O)[C@@H](Cc1c[nH]c2ccccc12)NC(=O)[C@H](Cc1ccccc1)NCc1ccncc1` reads 80.6%.
